According to PubChem BioAssay AID1159580 (chemical genetic matrix, 2015):
Values joined by “and” are separate entries in the source; they are usually repeats but may differ in a detail not shown here. Equal entries are not always repeated. Screen size: about 5,500 compounds; about 2,000 (36%) were called active. Inconclusive results (about 18%) are left out. No stated cut-off is given here; in the data, active means normalized growth mostly below about 0.91 (no sharp cut-off); inconclusive means no clear call, values can overlap the other calls; inactive means mostly above about 0.92. Some of the results follow.

Test: chemical genetic growth profiling, strain panel (AID 1159580);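 further: tested at 20 µM; growth read once vehicle control cultures reached saturation at 30 °C; 1 = growth at the plate median or of vehicle wells; lower values mean less growth of the strain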
Conditions: S. cerevisiae deletion strains, growth OD

Measured: normalized growth

O=C1C[C@@H](c2ccc(O)cc2)Oc2cc(O)cc(O)c21
inactive: locus YAL013W, strain DEP1, active compounds read low 1.02 | locus YAL021C, strain ccr4, active compounds read low 0.987 | locus YAL026C, strain drs2, active compounds read low 0.969 | locus YAL030W, strain snc1, active compounds read low 0.953 | locus YBL061C, strain skt5, active compounds read low 0.974 | locus YBR009C, strain hhf1, active compounds read low 0.959 | locus YBR021W, strain FUR4, active compounds read low 0.995 | locus YBR023C, strain chs3, active compounds read low 0.955 | locus YBR171W, strain sec66, active compounds read low 0.989 | locus YBR229C, strain ROT2, active compounds read low 1.02 | locus YBR231C, strain swc5, active compounds read low 0.972 | locus YBR279W, strain paf1, active compounds read low 0.97 | locus YCL011C, strain gbp2, active compounds read low 0.952 | locus YCL016C, strain dcc1, active compounds read low 0.969 | locus YCL029C, strain bik1, active compounds read low 1.03 | locus YCL061C, strain MRC1, active compounds read low 0.979 | locus YCL069W, strain vba3, active compounds read low 0.966 | locus YCR088W, strain abp1, active compounds read low 0.955 | locus YDL005C, strain med2, active compounds read low 0.978 | locus YDL035C, strain GPR1, active compounds read low 1.01 | locus YDL040C, strain nat1, active compounds read low 0.976 | locus YDL074C, strain BRE1, active compounds read low 1.01 | locus YDL101C, strain DUN1, active compounds read low 1.01 | locus YDL134C, strain PPH21, active compounds read low 1.01 | locus YDL185W, strain tfp1, active compounds read low 1.01 | locus YDL192W, strain arf1, active compounds read low 1.01 | locus YDR001C, strain nth1, active compounds read low 0.964 | locus YDR069C, strain doa4, active compounds read low 0.944 | locus YDR101C, strain arx1, active compounds read low 1.01 | locus YDR137W, strain rgp1, active compounds read low 0.955 | locus YDR150W, strain NUM1, active compounds read low 1.01 | locus YDR159W, strain sac3, active compounds read low 0.942 | locus YDR162C, strain NBP2, active compounds read low 1.01 | locus YDR195W, strain ref2 0.931 | locus YDR297W, strain sur2, active compounds read low 0.97 | locus YDR318W, strain mcm21, active compounds read low 1.01 | locus YDR334W, strain swr1, active compounds read low 0.962 | locus YDR335W, strain msn5, active compounds read low 0.979 | locus YDR388W, active compounds read low 1.01 | locus YDR392W, strain spt3, active compounds read low 0.862 | locus YDR502C, strain sam2, active compounds read low 1.01 | locus YEL003W, strain gim4, active compounds read low 0.977 | locus YEL037C, strain rad23, active compounds read low 0.968 | locus YEL061C, strain CIN8 (second series), active compounds read low 0.949 | locus YEL061C, strain CIN8, active compounds read low 1.01 | locus YER015W, strain faa2, active compounds read low 0.982 | locus YER016W, strain bim1, active compounds read low 0.971 | locus YER110C, active compounds read low 1.02 | locus YER111C, strain swi4, active compounds read low 0.958 | locus YER155C, strain BEM2 (second series), active compounds read low 0.875 | locus YER155C, strain BEM2, active compounds read low 1.01 | locus YER167W, strain BCK2, active compounds read low 1.01 | locus YFR010W, strain ubp6, active compounds read low 0.924 | locus YGL078C, strain dbp3, active compounds read low 1.02 | locus YGL086W, strain mad1, active compounds read low 1.01 | locus YGL167C, strain pmr1, active compounds read low 0.949 | locus YGL173C, strain kem1, active compounds read low 0.969 | locus YGL227W, strain vid30, active compounds read low 0.948 | locus YGL240W, strain doc1, active compounds read low 0.944 | locus YGL248W, strain PDE1, active compounds read low 1.01 | locus YGL253W, strain hxk2, active compounds read low 0.983 | locus YGR078C, strain PAC10, active compounds read low 1.01 | locus YGR135W, strain pre9, active compounds read low 1 | locus YGR229C, strain SMI1, active compounds read low 1.01 | locus YGR252W, strain gcn5, active compounds read low 0.988 | locus YHR013C, strain ard1, active compounds read low 0.933 | locus YHR027C, strain rpn1, active compounds read low 0.971 | locus YHR030C, strain SLT2, active compounds read low 1.01 and 0.975 | locus YHR079C, strain IRE1 (second series), active compounds read low 1.01 | locus YHR079C, strain IRE1, active compounds read low 0.977 | locus YHR094C, strain hxt1, active compounds read low 1 | locus YHR129C, strain ARP1, active compounds read low 1.01 | locus YHR142W, strain chs7, active compounds read low 0.942 | locus YHR200W, strain rpn10, active compounds read low 1.01 | locus YIL066C, strain RNR3, active compounds read low 1.02 | locus YIL073C, strain SPO22, active compounds read low 1.05 | locus YIL125W, strain kgd1, active compounds read low 1.01 | locus YIR030C, strain dcg1, active compounds read low 1.02 | locus YJL092W, strain hpr5, active compounds read low 0.977 | locus YJL095W, strain BCK1 (second series), active compounds read low 0.976 | locus YJL095W, strain BCK1, active compounds read low 0.997 and 0.98 | locus YJL115W, strain asf1, active compounds read low 0.964 | locus YJL129C, strain trk1, active compounds read low 0.947 | locus YJL134W, strain LCB3, active compounds read low 1.01 | locus YJL154C, strain vps35, active compounds read low 0.967 | locus YJL164C, strain tpk1, active compounds read low 0.97 | locus YJL166W, strain qcr8, active compounds read low 0.968 | locus YJL168C, strain set2, active compounds read low 1.02 | locus YJL187C, strain SWE1 (second series), active compounds read low 1.02 | locus YJL187C, strain SWE1, active compounds read low 0.965 | locus YJR043C, strain POL32, active compounds read low 1.01 | locus YJR066W, strain TOR1, active compounds read low 0.935
